PubChem BioAssay (EPA / NIEHS)
Several values for one entry are separate records, joined by “and”; a condition that tells them apart may be missing. Equal values may be shown once. Where a structure was tested more than once in an assay, its records may differ in their call. Activity calls are given as the source filed them. Rule for the calls: active = hit-call score of the fitted dose curve at least 0.9, where 1 is the maximum; inactive = score below 0.9.

assay: ATG_ERE_CIS: Attagene CIS-FACTORIAL HepG2 Assay for Estrogen Response Element (ERE) (AID 2282940); conditions: HepG2 ERE cis-reporter, Attagene RNA transcript; actives raise or lower the signal
Description: ATG_CIS is a cell-based, multiplexed-readout assay that uses HepG2, a human liver cell line, with measurements taken at 24 hours after chemical dosing in a 24-well plate.ATG_ERE_CIS is one of 52 assay component(s) measured or calculated from the ATG_CIS assay. It is designed to make measurements of mRNA induction, a form of inducible reporter, as detected with fluorescence intensity signals by Reverse transcription polymerase chain reaction (RT-PCR) and Capillary electrophoresis technology.Data from the assay component ATG_ERE_CIS was analyzed into 1 assay endpoint. This assay endpoint, ATG_ERE_CIS, was analyzed with bidirectional fitting relative to DMSO as the negative control and baseline of activity. Using a type of inducible reporter, measures of mRNA for gain or loss-of-signal activity can be used to understand the reporter gene at the transcription factor-level as they relate to the gene ESR1. Furthermore, this assay endpoint can be referred to as a primary readout, because this assay has produced multiple assay endpoints where this one serves a reporter gene function. To generalize the intended target to other relatable targets, this assay endpoint is annotated to the nuclear receptor intended target family, where the subfamily is steroidal.
Human liver HepG2 cells are transiently transfected with multiple reporter transcription units (MRTUs) in 6-well plates using FuGene 6 reagent (Roche; 3 ml FuGene/1 mg DNA). The MRTU constructs are regulated by a cis-regulating element (promoter). […] A major difference between the CIS and TRANS system is that in CIS activities of endogenous TFs are measured, whereas the TRANS assay evaluates changes in activities of exogenous, chimeric NR-Gal4 proteins. […] At the end of 24 hour incubation, total RNA was isolated using TriZol reagent (Invitrogen). The isolated RNA is then reverse-transcribed using oligo(dT) primer and Mo-MLV reverse transcriptase (Invitrogen) with DNAse I (Ambion) treatment for 30 min. The one-tenth of the produced cDNA was amplified by PCR using Taq DNA polymerase (Invitrogen) and two reporter sequence-specific primers. The PCR products were fluorescently labeled by primer extension with 6-arboxyfluorescein (6-FAM) 5'-labeled reporter sequence-specific primer (2 min at 95 C, 20 s at 68 C and 10 min at 72 C) and these products were digested with 5U of HpaI (New England Biolabs) for 2h at 37 C. The fragments were purified using Qiaquick PCR columns (Qiagen), analyzed on an ABI 3130xL genetic analyzer (Applied Biosystems) with peak positions identified by using a set of X-rhodamine (ROX)-labeled MapMarker1000 molecular weight standards (BioVentures). The raw capillary electrophoresis data was processed using Attagraph software (Attagene).

Compound	outcome	AC50
O=C(NO)C1(NS(=O)(=O)c2ccc(Oc3ccc(F)cc3)cc2)CCOCC1	inactive	–
OC(O)(C(F)C(O)(O)C(F)(F)F)C(F)(F)F	inactive	150 µM (active)
C=CCc1cc(S(=O)(=O)c2ccc(O)c(CC=C)c2)ccc1O	–	1.12 µM (active)
CC1(C)C(=O)N(Cl)C(=O)N1Cl	inactive	–
c1ccc2cc3ccccc3cc2c1	inactive	–
OCCC(F)(F)C(F)(F)C(F)(F)C(F)(F)F	inactive	–
CCCCCOC(C)=O	inactive	–
OC(CCl)CCl	inactive	–
COS(C)(=O)=O	inactive	–
S=P(N1CC1)(N1CC1)N1CC1	inactive	–
OCCOCCOCCO	inactive	–
CC[C@H](C)C(=O)O[C@H]1C[C@H](O)C=C2C=C[C@H](C)[C@H](CC[C@@H](O)C[C@@H](O)CC(=O)O)[C@H]21	inactive	–
CCCOc1ccc(S(=O)(=O)N2CCN(CC)CC2)cc1-c1nc2c(CC)n(Cc3ccccn3)nc2c(=O)[nH]1	inactive	–
O=C(O)CO	inactive	–
O=S1(=O)CCCO1	inactive	–
NC(=O)N(O)[C@@H]1COc2cc(OCc3ccccc3)ccc21	inactive	–
C[C@@H](Oc1ccc(CNC(=O)c2cccnc2Oc2ccc3c(c2)OCO3)c(F)c1)C(=O)O	inactive	–
O=C(N[C@H](CO)[C@H](O)c1ccc([N+](=O)[O-])cc1)C(Cl)Cl	inactive	–
CNC(C)=O	inactive	–
NC(=O)NN=Cc1ccc([N+](=O)[O-])o1	inactive	–

Compound	outcome	AC50
FC(F)(F)COC(OCC(F)(F)F)OCC(F)(F)F	inactive	–
CCOc1ccc2[nH]cc(C(=O)NCc3ccccc3)c(=O)c2n1	inactive	–
CCCCCCCCCCCCCCCCOS(=O)(=O)O	inactive	–
CCCCOC(=O)c1ccccc1	inactive	–
CCCCCCOC(=O)CC(CC(=O)OCCCCCC)(OC(=O)CCC)C(=O)OCCCCCC	inactive	–
CCCCN1C(=O)[C@@H]([C@H](O)C2CCCCC2)NC(=O)C12CCN(Cc1ccc(Oc3ccc(C(=O)O)cc3)cc1)CC2	inactive	–
O=C(O)c1cccc(C[C@@H]2COc3ccc(OCc4nc5cc(F)ccc5s4)cc3[C@@H]2O)c1	inactive	–
OC[C@H]1O[C@@H]2O[C@H]3[C@H](O)[C@@H](O)[C@@H](O[C@H]4[C@H](O)[C@@H](O)[C@@H](O[C@H]5[C@H](O)[C@@H](O)[C@@H](O[C@H]6[C@H](O)[C@@H](O)[C@@H](O[C@H]7[C@H](O)[C@@H](O)[C@@H](O[C@H]1[C@H](O)[C@H]2O)O[C@@H]7CO)O[C@@H]6CO)O[C@@H]5CO)O[C@@H]4CO)O[C@@H]3CO	inactive	–
CCn1nc(C)c2c1C(=O)NCC(c1ccc(O)cc1)=N2	inactive	–
CC(C)C(=O)Nc1ccc([N+](=O)[O-])c(C(F)(F)F)c1	inactive	–
Cc1cccc(O)c1C	–	59.3 µM (active) and 59.6 µM (active)
CCCCCCCCCCCCCCO	inactive	–
O=c1[nH]cnc2c1ncn2[C@H]1CC[C@@H](CO)O1	inactive	–
CCCCC(CC)C(=O)OCCOCCOCCOC(=O)C(CC)CCCC (stereo not given)	inactive	–
Cc1ncc([C@@H](CCCCCCc2ccc3c(n2)NCCC3)CC(=O)O)cn1	inactive	–
NC(N)=O	inactive	–
Nc1ccn([C@@H]2O[C@H](CO)[C@@H](O)[C@@H]2O)c(=O)n1	–	6.66 µM (active)
NNC(=O)c1ccncc1	–	26.6 µM (active)
Cn1cc[nH]c1=S	inactive	–
